Legend:
Test in all cases: growth inhibition (% activity, log2 RLU normalised to DMSO / staurosporine); higher = more growth inhibition
Details in all cases: 33 µM
DIPGX29 = tested on: DIPGX29 (H3.3 K27M diffuse intrinsic pontine glioma line)
How it was run: (§1)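 Approved drugs, at a single final concentration of about 33 μM, were applied in triplicate to pHGG cell lines and H9-derived neural stem cells for 7 days at 37 °C, 5% CO2. The growth-inhibition value is the replicate median of log2-transformed CellTiter-Glo luminescence normalised per plate to % activity between solvent and positive control wells.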

DIPGX37 = tested on: DIPGX37 (H3.3 K27M diffuse intrinsic pontine glioma line)
How it was run: as §1

DIPGX7 = tested on: DIPGX7 (H3.3 K27M diffuse intrinsic pontine glioma line)
How it was run: as §1

DIPGX9 = tested on: DIPGX9 (diffuse intrinsic pontine glioma line)
How it was run: as §1

HGGX39 = tested on: HGGX39 (paediatric high-grade glioma line)
How it was run: as §1

HGGX6 = tested on: HGGX6 (H3.3 G34R paediatric high-grade glioma line)
How it was run: as §1

HNSC = tested on: HNSC
How it was run: as §1

SUDIPGIV = tested on: SUDIPGIV (diffuse intrinsic pontine glioma line)
How it was run: as §1

SUDIPGVI = tested on: SUDIPGVI (diffuse intrinsic pontine glioma line)
How it was run: as §1

SUDIPGXIII = tested on: SUDIPGXIII (diffuse intrinsic pontine glioma line)
How it was run: as §1

Row | SMILES | growth inhibition (DIPGX29) [%] | growth inhibition (DIPGX37) [%] | growth inhibition (DIPGX7) [%] | growth inhibition (DIPGX9) [%] | growth inhibition (HGGX39) [%] | growth inhibition (HGGX6) [%] | growth inhibition (HNSC) [%] | growth inhibition (SUDIPGIV) [%] | growth inhibition (SUDIPGVI) [%] | growth inhibition (SUDIPGXIII) [%]
1 | Nc1cc(C(Cl)=C(Cl)Cl)c(S(N)(=O)=O)cc1S(N)(=O)=O | 0.128 | 3.1 | 1.7 | 0.825 | 2.48 | 1.57 | 1.89 | 1.51 | -1.12 | 1.37
2 | CN1CCC(=C2c3ccccc3CCc3sccc32)CC1 | 2.69 | 1.01 | 1.97 | 2.15 | 7.57 | -1.66 | 1.57 | 3.73 | -0.736 | 1.69
3 | CCN1CCN(c2cc3c(cc2F)c(=O)c(C(=O)O)cn3C2CC2)CC1 | -0.107 | 1.21 | 0.805 | 1.48 | 4.31 | -0.135 | 1.17 | 1.5 | 1.16 | -0.234
4 | COc1nc(C)nc(Cl)c1NC1=NCCN1 | -1.42 | -1.39 | -1.95 | -1.31 | 0.125 | -1.01 | -1.76 | -1.72 | -2.98 | -0.769
5 | Cc1ccc(C(=O)Nc2ccc(CN3CCN(C)CC3)c(C(F)(F)F)c2)cc1C#Cc1cnc2cccnn12 | 60.2 | 59.1 | 51.4 | 56.7 | 56.8 | 50 | 62.7 | 18.6 | 6.05 | 22.9
6 | O=NO | 0.973 | 1.57 | -0.944 | 0.322 | 0.656 | 1.76 | -0.386 | -0.178 | 1.15 | -0.00307
7 | O=c1oc2c(O)c(O)cc3c(=O)oc4c(O)c(O)cc1c4c23 | 1.91 | 2.55 | 2.78 | 2.1 | 1.54 | -1.49 | -1.26 | -0.815 | -0.974 | 1.4
8 | Clc1ccc(CSC(Cn2ccnc2)c2ccc(Cl)cc2Cl)cc1 (stereo not given) | 3.26 | -0.102 | 3.59 | 1.99 | 11.1 | 8.31 | 9.42 | 16.1 | 3.55 | 10.8
9 | CC(=O)Nc1ncc([N+](=O)[O-])s1 | -0.525 | -1.35 | -1.25 | -0.952 | 1.46 | 1.88 | -5.25 | -1.68 | -0.127 | 11.8
10 | CC[C@H](C)C(=O)O[C@H]1CCC=C2C=C[C@H](C)[C@H](CC[C@@H]3C[C@@H](O)CC(=O)O3)[C@H]21 | 3.29 | -2.48 | 9.34 | 3.1 | 21.1 | 12.9 | 47.3 | 15.3 | -4.05 | 28.8
11 | C#Cc1cccc(Nc2ncnc3cc(OCCOC)c(OCCOC)cc23)c1 | 4.75 | 0.211 | 3.55 | 2.64 | 5.69 | 6.15 | 20.9 | -5.33 | 3.91 | 1.17
12 | C#CC1(O)CC[C@H]2[C@@H]3CCC4=CC(=O)CC[C@@H]4[C@H]3CC[C@@]21CC (stereo not given in full) | -0.0424 | 0.475 | -1.66 | 0.691 | 0.0435 | 0.889 | -0.272 | -0.687 | 1.24 | 1.03
13 | C[C@@H]1C[C@H]2[C@@H]3C[C@H](F)C4=CC(=O)C=C[C@]4(C)[C@@]3(F)[C@@H](O)C[C@]2(C)[C@@]1(O)C(=O)CO | 2.44 | 5.42 | 0.269 | 4.89 | 3.56 | -0.761 | 5.26 | -0.633 | 0.461 | -1.67
14 | CCC(=O)O[C@]1(C(=O)CCl)[C@@H](C)C[C@H]2[C@@H]3C[C@H](F)C4=CC(=O)C=C[C@]4(C)[C@@]3(F)[C@@H](O)C[C@@]21C | 3.65 | 5.29 | 1.18 | 4.83 | 7.98 | 1.82 | -1.07 | 1.52 | 3.9 | 1.38
15 | CC[C@H](C)C(=O)O[C@H]1C[C@H](O)C=C2C=C[C@H](C)[C@H](CC[C@@H](O)C[C@@H](O)CC(=O)O)[C@H]21 | 1.52 | -5.39 | 5.32 | 1.14 | 8.71 | 5.23 | 17.3 | 1.99 | -4.73 | 2.62
16 | Cc1ccc(S(=O)(=O)NC(=O)NN2CC3CCCC3C2)cc1 (stereo not given) | 1.02 | 1.27 | 1.73 | 0.944 | 1.58 | -0.55 | 35.3 | 1.96 | -4.19 | 0.367

Row | SMILES | growth inhibition (DIPGX29) [%] | growth inhibition (DIPGX37) [%] | growth inhibition (DIPGX7) [%] | growth inhibition (DIPGX9) [%] | growth inhibition (HGGX39) [%] | growth inhibition (HGGX6) [%] | growth inhibition (HNSC) [%] | growth inhibition (SUDIPGIV) [%] | growth inhibition (SUDIPGVI) [%] | growth inhibition (SUDIPGXIII) [%]
17 | CCCCCCCCCCC[C@@H](C[C@@H]1OC(=O)[C@H]1CCCCCC)OC(=O)[C@H](CC(C)C)NC=O | -2.1 | -1.45 | -1.06 | -1.8 | -0.97 | 0.864 | -6.06 | -1.86 | -3.34 | 0.12
18 | NCC(=O)CCC(=O)O | -0.565 | 0.832 | -1.28 | 0.54 | 0.759 | 1.54 | -1.87 | 0.45 | 0.00902 | 0.537
19 | COc1cc2/c(=N/c3ccc(Br)cc3F)nc[nH]c2cc1OCC1CCN(C)CC1 | 11.5 | 2.67 | 4.34 | 7.45 | 11.1 | 10.7 | 9.55 | -1.09 | -4.91 | 0.39
20 | CN(C)CCCOc1nn(Cc2ccccc2)c2ccccc12 | 13.9 | -2.22 | 24.6 | 5.76 | 18.9 | 14.8 | 40.8 | 18.5 | -1.11 | 0.197
21 | C[C@]12CC[C@@H]3c4ccc(O)cc4C[C@@H](CCCCCCCCC[S+]([O-])CCCC(F)(F)C(F)(F)F)[C@H]3[C@@H]1CC[C@@H]2O (stereo not given in full) | 0.0636 | 0.16 | 0.804 | -0.923 | 8.06 | -1.09 | 2 | -0.255 | -0.348 | 2.55
22 | COc1ccc(O)cc1 | -0.0157 | 0.851 | 0.553 | 0.0566 | -0.798 | 0.118 | 0.201 | -3.15 | -3.4 | 0.564
23 | CC(C)CN(C[C@@H](O)[C@H](Cc1ccccc1)NC(=O)O[C@H]1CCOC1)S(=O)(=O)c1ccc(N)cc1 | -0.715 | -0.112 | -0.0284 | -0.297 | -0.345 | -0.047 | -1.76 | -2.74 | -1.11 | 0.567
24 | NC[C@H]1O[C@H](O[C@H]2[C@H](O)[C@@H](O[C@H]3O[C@H](CO)[C@@H](O)[C@H](N)[C@H]3O)[C@H](N)C[C@@H]2N)[C@H](N)C[C@@H]1O | -1.1 | -0.159 | -0.415 | -0.0629 | -1.03 | 1.31 | -1.87 | -0.0713 | -0.514 | -17.5
25 | Cc1ccc(C(=O)C(C)CN2CCCCC2)cc1 (stereo not given) | 0.542 | 0.69 | 0.522 | 0.564 | 1.58 | 2.83 | -0.193 | -0.938 | -0.166 | 0.909
26 | CC(=O)O[C@H]1C[C@@H]2CC[C@@H]3[C@H](CC[C@@]4(C)[C@H]3C[C@H]([N+]3(C)CCCCC3)[C@@H]4OC(C)=O)[C@@]2(C)C[C@@H]1N1CCCCC1 | 0.923 | -0.759 | 1.01 | 1.13 | 1.15 | -0.813 | 1.96 | -0.377 | 1.82 | -0.269
27 | O=c1n(CCCN2CCN(c3cccc(Cl)c3)CC2)nc2ccccn12 | 3.64 | 2.01 | 4.26 | 3.67 | 4.78 | 3.57 | 6.62 | 2.09 | 4.36 | 0.00306
28 | CCCCC1=NC2(CCCC2)C(=O)N1Cc1ccc(-c2ccccc2-c2nnn[nH]2)cc1 | 1.91 | 3.8 | 1.68 | 1.47 | 3.35 | 3.43 | 2.66 | -0.0514 | 3.23 | 0.582
29 | C[C@H]1[C@H](NC(=O)/C(=N\OC(C)(C)C(=O)O)c2csc(N)n2)C(=O)N1S(=O)(=O)O | 1.82 | 1.51 | 2.55 | 1.75 | 2.62 | 1.95 | 1.91 | 1.35 | 3.09 | 1.38
30 | O=C(O)c1ccc(-n2nc(-c3ccccc3O)nc2-c2ccccc2O)cc1 | -3.59 | -2.58 | 0.0493 | -2.68 | -2 | -3.44 | 1.36 | -5.33 | -6.58 | 0.207
31 | COc1cc2nc(N3CCN(C(=O)C4CCCO4)CC3)nc(N)c2cc1OC (stereo not given) | 1.51 | -0.298 | 0.774 | 0.282 | 2.19 | -0.97 | 28 | 2.95 | -1.11 | -3.7
32 | NC(=O)NO | -5.64 | -0.579 | -2.73 | -1.74 | -1.77 | -4.15 | 2.98 | -2.11 | -4.44 | 1.21

Reference: the supplement of paper PMC8253809
